Values joined by “and” are separate entries in the source; they are usually repeats but may differ in a detail not shown here. Identical values can stand only once. Results filed as inconclusive are left out. Unmarked numbers belong to inactive results. Unless noted, calls come from the whole dose curve.

Our source for the activation values is PubChem BioAssay (NCATS).

In the first assay the target is Bile acid receptor (Homo sapiens) (UniProt Q96RI1). The experiment in a line: qHTS assay for small molecule agonists of farnesoid X receptor signaling (AID 588527).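 Note: series mostly up to about 77 µM; 0% = vehicle basal and 100% = reference agonist.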 The settings on record: HEK293T FXR-UAS-bla, beta-lactamase ratio, 16 h; stronger effect = higher value. Summed up: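 FXR-UAS-bla HEK293T, 10% dialyzed FBS; cpds up to 92 uM titration, 16 h 37 C; CCF4 dye 2 h RT; fluorescence. Normalized to chenodeoxycholic acid 100 uM (100%) and DMSO (0%); Hill fit gives EC50, efficacy.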
Chain of Bile acid receptor (Homo sapiens) (Q96RI1 whole entry, looked up): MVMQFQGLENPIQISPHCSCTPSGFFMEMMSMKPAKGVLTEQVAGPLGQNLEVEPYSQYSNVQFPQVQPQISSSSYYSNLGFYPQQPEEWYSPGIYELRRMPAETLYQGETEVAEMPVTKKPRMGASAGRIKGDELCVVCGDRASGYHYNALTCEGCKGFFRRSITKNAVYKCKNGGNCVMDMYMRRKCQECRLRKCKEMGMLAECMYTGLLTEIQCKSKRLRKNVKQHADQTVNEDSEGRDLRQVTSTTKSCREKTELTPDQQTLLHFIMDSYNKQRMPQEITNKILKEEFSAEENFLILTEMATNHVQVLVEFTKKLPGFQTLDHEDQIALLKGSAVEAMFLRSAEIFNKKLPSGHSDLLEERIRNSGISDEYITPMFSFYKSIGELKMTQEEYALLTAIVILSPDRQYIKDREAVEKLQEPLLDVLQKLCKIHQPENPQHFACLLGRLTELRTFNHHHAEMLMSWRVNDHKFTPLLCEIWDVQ
(In general: qHTS replaces the single test concentration by a dilution series.)
As for `O=C(O)c1cc(-c2ccccc2)nc2ccccc12`, the activation was -1.96%.
On the same count and under the same terms, as for `Clc1ccc(C(c2ccc(Cl)cc2)C(Cl)(Cl)Cl)cc1`, the figure is 4.82%; as for `CC(=O)N1CCN(c2ccc(OC[C@H]3CO[C@](Cn4ccnc4)(c4ccc(Cl)cc4Cl)O3)cc2)CC1`, -1.01%; as for `Cc1cc(=O)n(-c2ccccc2)n1C`, 1.08%.
Same read-out and setting: as for `COc1ccc2[nH]cc(CCNC(C)=O)c2c1`, the figure is 0.0339% and -2.2% and -1.63%; as for `O=P1(N(CCCl)CCCl)NCCCO1` (stereo not drawn), -1.19% and 1.86%.
For `O=C(O)CCCc1ccc(N(CCCl)CCCl)cc1`, the activation was -2.97% and 0.833%.

In a further assay the target is Glucocorticoid receptor (Homo sapiens) (UniProt P04150). The assay is described as follows: qHTS assay for small molecule agonists of glucocorticoid receptor signaling (AID 588532; active = well fitted curve in the direction sought with a large enough effect in the signal ratio, with a control signal flat; the % refers to the signal ratio;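 note: 100% = dexamethasone at 0.1 µM and 0% = DMSO only wells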). The settings on record: HeLa MMTV-bla, beta-lactamase ratio, agonist, 18 h; stronger effect = higher value; percent of dexamethasone control, DMSO zero. The procedure, abridged: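 HeLa GRE-bla reporter cells; 18 h compound exposure at 37 C; 2 h CCF4 loading at room temperature; fluorescence at 460 and 530 nm; EC50 by Hill equation.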
Chain of Glucocorticoid receptor (Homo sapiens) (P04150 whole entry, looked up): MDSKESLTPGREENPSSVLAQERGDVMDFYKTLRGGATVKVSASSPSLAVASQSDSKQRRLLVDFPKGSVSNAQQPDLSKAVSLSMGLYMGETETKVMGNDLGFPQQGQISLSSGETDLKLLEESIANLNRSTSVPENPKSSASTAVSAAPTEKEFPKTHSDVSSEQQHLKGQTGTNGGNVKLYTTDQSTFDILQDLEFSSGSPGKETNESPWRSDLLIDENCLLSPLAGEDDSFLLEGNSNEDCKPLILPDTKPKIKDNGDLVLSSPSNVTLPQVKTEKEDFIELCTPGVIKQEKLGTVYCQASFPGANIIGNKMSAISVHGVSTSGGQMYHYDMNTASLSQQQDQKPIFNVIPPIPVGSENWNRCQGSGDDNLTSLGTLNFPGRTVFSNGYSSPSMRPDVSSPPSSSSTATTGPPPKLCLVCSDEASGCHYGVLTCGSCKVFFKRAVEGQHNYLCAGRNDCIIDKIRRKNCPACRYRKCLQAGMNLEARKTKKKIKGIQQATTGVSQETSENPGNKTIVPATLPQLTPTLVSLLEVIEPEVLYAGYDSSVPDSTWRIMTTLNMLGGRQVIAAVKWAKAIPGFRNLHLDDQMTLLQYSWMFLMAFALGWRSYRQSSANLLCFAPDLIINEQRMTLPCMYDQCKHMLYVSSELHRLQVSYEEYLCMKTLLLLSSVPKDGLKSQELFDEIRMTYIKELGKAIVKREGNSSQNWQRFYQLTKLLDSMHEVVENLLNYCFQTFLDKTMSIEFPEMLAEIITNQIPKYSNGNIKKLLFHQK
With `CCOP(=S)(OCC)Oc1ccc2c(C)c(Cl)c(=O)oc2c1`, the activation was -1.75%.
The same measure, in the same setting: as for `CN1C[C@H](C(=O)N[C@]2(C)O[C@@]3(O)[C@@H]4CCCN4C(=O)[C@H](Cc4ccccc4)N3C2=O)C=C2c3cccc4[nH]cc(c34)C[C@H]21`, the figure is -6.8%; as for `O=C1c2ccccc2C(=O)C1C(=O)C(c1ccccc1)c1ccccc1`, -2.9%.
On the same count and under the same terms, the same measure for `COc1cc(OC)c(OC)cc1C=O`: 3.74%.
Still for that read-out and setting: as for `CC(C)NC(C)C`, the figure is -3.7%; as for `COC(=O)C(c1ccccc1)C1CCCCN1` (stereo not drawn), 2.14%.
In the case of `CCC(C)(C)c1ccc(O)cc1`, the activation was -4.8%.
Same read-out and setting: as for `COP(=S)(OC)Oc1ccc(SC)c(C)c1`, the figure is -2.46% and 5.56%.
On the same count and under the same terms, the same measure for `NCCc1ccc(O)cc1`: 18.1%.
Same read-out and setting: the same measure for `COP(=S)(OC)Oc1cc(Cl)c(Cl)cc1Cl`: -3.3%; for `Clc1ccc(C(c2ccc(Cl)cc2)C(Cl)(Cl)Cl)cc1`: 4.79% and 0.666%; for `CCOC(=O)CC(SP(=S)(OC)OC)C(=O)OCC` (stereo not drawn): -4.46% and 3.12% and 14.7%.
Take `COP(=S)(OC)SCN1C(=O)c2ccccc2C1=O`: the activation was 10.5%.
The same measure, in the same setting: the same measure for `CCCC(C)(COC(N)=O)COC(N)=O`: -13.9%; for `O=P1(N(CCCl)CCCl)NCCCO1` (stereo not drawn): 2.61% and 1.05%.
On the same count and under the same terms, the same measure for `CC1(C)C(C=C(Cl)Cl)C1C(=O)OC(C#N)c1cccc(Oc2ccccc2)c1` (stereo not drawn): -2.93%.
